We go through eight molecules from PubChem BioAssay (NCI).

What all share (experiment): NCI-60 one-dose screen, 48 h (100 = growth as untreated, 0 = no growth, -100 = all killed)
Common to all, as to details: 10 µM unless noted

Experiment [1] has as its system SK-MEL-2 melanoma.
The subject of experiment [2] is EKVX NSCLC.
In experiment [3] the test system is SN12C renal.
The subject of experiment [4] is UO-31 renal.
In experiment [5] the test system is TK-10 renal.
Experiment [6] relates to ACHN renal.
Experiment [7] has as its system CAKI-1 renal.
The test system of experiment [8] is A498 renal.
The subject of experiment [9] is CCRF-CEM leukemia.
The subject of experiment [10] is MOLT-4 leukemia.
For experiment [11], the system named is SR leukemia.
For experiment [12], the system named is RPMI-8226 leukemia.
The subject of experiment [13] is OVCAR-5 ovarian.
Experiment [14] relates to OVCAR-4 ovarian.
Experiment [15] has as its system SK-OV-3 ovarian.
Experiment [16] concerns IGROV1 ovarian.
Experiment [17] has as its system OVCAR-3 ovarian.
Experiment [18] concerns HS 578T breast.
The subject of experiment [19] is NCI/ADR-RES ovarian.
Experiment [20] relates to OVCAR-8 ovarian.

Structures are written as SMILES. The panel holds about 83,000 compounds, 20% with a hit somewhere; the sample as a whole holds those more often.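 Single-concentration screen, 48 h exposure, 96-well plates. Endpoint: percent growth. Below 10 = active.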 A number with no mark means an inactive call. Calls of active or inactive are those of the source.

Consider `COc1cc2c(=O)n(CC3CCCCC3)c3c4cc[nH]c4ncc3c2cc1OC`, for which the growth is 64% in experiment [1]; 63.9% in [2]; 25.7% in experiment [3]; 23.1% in experiment [4]; 49.8% in [5]; 26.8% in experiment [6]. The growth in experiment [7] was 37.7%; in experiment [8], -5.29% (active); in experiment [9] it was 39.5%; in [10], 49.5%; in [11], 6.22% (active); in experiment [12], 34.5%. For the same molecule, the growth in experiment [13] was 52.3%; in experiment [14] it was 19.3%; in experiment [15] it was 47.7%; in experiment [16], 23.6%; in experiment [17], 38.7%; in experiment [18], -4.62% (active). The growth in experiment [19] is 33.8%.

Regarding `Nc1cccc(NC(=O)C(=O)Nc2cccc(N)c2)c1`, the growth in [1] is 97.6%; in experiment [2] it was 94%; in experiment [3], 88.6%; in experiment [4], 84.4%; in [5], 122%; in experiment [6] it was 85.8%. The growth in [7] is 78.1%; in experiment [8], 89.6%; in experiment [9], 97.9%; in [10] it was 98.1%; in experiment [11] it was 115%; in [20] it was 94.8%. For the same molecule, the growth was 94.5% in experiment [13]; 126% in experiment [14]; 117% in experiment [15]; 75.7% in [16]; 101% in experiment [17]; 89.8% in experiment [18]. Further, the growth in experiment [19] was 93.1%.

In the case of `COC1=CC(=O)C(OC)=C(OC)C1=O`, the growth in [1] was 99.3%; in [2], 98.6%; in experiment [3], 101%; in experiment [4], 104%; in [5], 115%; in experiment [6], 111%. Moreover, the growth was 95.4% in experiment [7]; 88.2% in [8]; 31.9% in [9]; -7.34% (active) in [10]; 36.5% in experiment [11]; 67.1% in experiment [12]. The growth in experiment [13] was 107%; in experiment [14], 77.4%; in [15] it was 92.5%; in experiment [16] it was 113%; in experiment [17], 104%; in experiment [18] it was 95.5%. In experiment [19], the growth is 100%.

As to `O=[N+]([O-])c1cccc(-c2nc3sccn3c2-c2ccnc(NCCCNS(=O)(=O)c3ccc(Br)cc3)n2)c1`, the growth in experiment [1] was 47%; in [2] it was 59.4%; in experiment [3], 53%; in experiment [4], 22.7%; in experiment [5] it was 102%; in experiment [6], 46.7%. In addition, the growth in experiment [7] was 41.4%; in experiment [8] it was 52.8%; in experiment [9], 18.6%; in [10], 19.7%; in [11], 51.8%; in [20], 28.2%. Moreover, the growth in experiment [13] was 114%; in [14], 32.7%; in experiment [15], 92.5%; in experiment [16], 41.6%; in [17], 51.2%; in experiment [18] it was 87.7%. Moreover, the growth in experiment [19] was 23.1%.

As to `Cc1cc(=O)oc2cc(Oc3nc(-c4ccc(Cl)cc4)cn4c(-c5ccc(Cl)cc5)cnc34)ccc12`, the growth was 106% in experiment [1]; 106% in experiment [2]; 100% in experiment [3]; 85.5% in [4]; 104% in experiment [5]; 97.7% in experiment [6]. Also, the growth was 90.2% in experiment [7]; 105% in [8]; 80.6% in [9]; 74.5% in experiment [10]; 50.9% in experiment [11]; 92.5% in [20]. Moreover, the growth in [13] is 94.6%; in experiment [14], 85.6%; in experiment [15], 103%; in [16] it was 97.6%; in experiment [17], 107%; in [18] it was 87.8%. The growth in [19] is 78.8%.

Take `C/C(=C(/c1ccc(O)cc1)c1ccc(Cl)cc1)c1ccccc1`: the growth was -85.1% (active) in experiment [1]; -81% (active) in experiment [2]; -90.5% (active) in [3]; -100% (active) in experiment [4]; -63.7% (active) in [5]; -92.3% (active) in [6]. Moreover, the growth in [7] was -54.2% (active); in experiment [8] it was -55.1% (active); in [9], -61.2% (active); in experiment [10] it was -29.5% (active); in experiment [11], -27.9% (active); in experiment [12] it was -45.9% (active). In addition, the growth in experiment [13] was -85.3% (active); in [14], -97.4% (active); in experiment [15] it was -85.6% (active); in experiment [16], -73.1% (active); in [17], -92.5% (active); in [18] it was -37.6% (active). Besides, the growth in experiment [19] was -71% (active).

For `CCN(CC)CCCC(C)Nc1ccnc2c(OC)cccc12` (stereo unspecified), the growth was 127% in experiment [1]; 112% in experiment [2]; 101% in experiment [3]; 87.4% in experiment [4]; 120% in experiment [5]; 122% in [6]. Besides, the growth in experiment [7] is 101%; in [8], 135%; in experiment [9], 94.3%; in experiment [10], 102%; in experiment [11], 97.3%; in experiment [20], 106%. The growth in experiment [13] is 102%; in [14], 111%; in [15] it was 117%; in experiment [16] it was 109%; in [18], 127%; in [19], 110%.

In the case of `C[C@@H]1CCC2=C(CCC[C@]2(C)C(=O)O)[C@@]1(C)CCc1ccoc1`, the growth in experiment [1] is 92.1%; in experiment [2], 101%; in experiment [3], 89.6%; in [4], 87.7%; in experiment [5] it was 92.3%; in experiment [6], 101%. The growth was 99.6% in [7]; 83.3% in experiment [8]; 102% in [9]; 113% in experiment [10]; 97.6% in [11]; 92.9% in experiment [12]. Also, the growth in [13] is 112%; in experiment [14], 109%; in [15] it was 99.1%; in [16] it was 99.8%; in [17], 101%; in experiment [18] it was 88%. The growth in experiment [19] is 98.7%.
